Results from ChEMBL document CHEMBL3988442, “University of Dundee, Small-Polar-MMV Screening Library” (2021).
Out of some 48,000 compounds screened, about 13,000 (27%) showed an effect of 50% or more. This is one part of the list.

test system: Wolbachia pipientis; assay: Anti-Wolbachia Cell-Based Screen; assay type: functional; design: scale not given: in the data most compounds retested in dose-response had high values; conditions: 5 µM

Row | Compound | Percent Effect [%]
1 | CNC(=O)NC(=O)CCN1CCOC(c2ccc(Br)cc2)C1 (centres undefined) | 0.8414
2 | CN(Cc1ccsc1)C(=O)c1cccc(F)c1 | 7.751
3 | Cc1cc(-c2cnc(N3CCOCC3)nc2-c2ccc(C)s2)on1 | 90.53
4 | CCc1nc(CCNc2ncccc2C#N)sc1C | -8.813
5 | CN(Cc1nc(Cc2ccccc2F)no1)CC1Cc2ccccc2O1 (centres undefined) | 1.647
6 | Cn1ccc(C(=O)N2C[C@@H]3CN(CC4CC4)CCO[C@@H]3C2)n1.O=C(O)C(F)(F)F | -13.66
7 | Cc1ccc(CN2C[C@H](NC(=O)c3nccn3C)[C@H]3OCCC[C@H]32)o1 | 104.4
8 | Cc1n[nH]c(C)c1CNCC(O)c1cccc(Cl)c1.Cl (centres undefined) | 7.117
9 | O=C(CCc1ccc(Cl)s1)N1CCC(N2CCNC2=O)CC1 | 39.9
10 | Cn1nccc1-c1ccc2nc(C3CCNCC3)nn2c1 | 98.45
11 | OCc1cc(C2CCCN2c2ncccn2)n[nH]1 (centres undefined) | 112
12 | Cc1cc(CN2CC[C@H]3C(=O)N(c4cccnc4)CCO[C@H]3C2)no1 | -10.41
13 | COCC(=O)N[C@H](C(=O)NC(C)c1cc(C)ccc1C)C(C)C (some centres undefined) | -5.803
14 | COc1ccc(C(O)CNC(=O)Cn2ccc(=O)n(C)c2=O)cc1 (centres undefined) | 1.675
15 | COCCN1CCC2(COCCN(Cc3ccc4c(c3)OCO4)C2)C1.O=C(O)C(F)(F)F.O=C(O)C(F)(F)F (centres undefined) | 1.486
16 | O=C(O)C(F)(F)F.O=C(O)C(F)(F)F.O=c1ccc2c(n1CCN1CCCC1)CCN(Cc1ccoc1)CC2 | -0.3339
17 | Cc1nc(C)c(CNC[C@@]2(COc3cccnc3)C[C@@H](O)[C@@H](O)C2)s1.Cl.Cl | 0.5308
18 | COc1c(C2CCCN2C(=O)CCNc2ncccn2)c(C)nn1C (centres undefined) | 119.8
19 | Cc1nc(C#N)c(N2CCC(c3nc(-c4ccccc4)no3)CC2)o1 | 4.008
20 | N#CCCN1CC(O)CN(C(=O)c2cccc(C(F)(F)F)c2)CC1=O (centres undefined) | 98.63
21 | O=C(NCC(O)c1cccs1)c1cccc(Cl)c1 (centres undefined) | -18.24
22 | CC(C(=O)N1CCc2sccc2C1)N1CCC(S(N)(=O)=O)CC1 (centres undefined) | 4.951
23 | CCn1c(N)nc2cc(C(=O)N3CCC(N4CCCC4)CC3)cnc21 | -1.571
24 | CC(=O)NC1CCN(c2nc(C)nc3c2c(C)nn3C)C1 (centres undefined) | -5.882
25 | Cc1noc(C)c1CN(C)C(=O)C1CCCN1S(N)(=O)=O (centres undefined) | 1.482
26 | Cc1cccc(N2CCC(N3CCC4(CCCNC4=O)C3)CC2)c1C (centres undefined) | 11.3

Row | Compound | Percent Effect [%]
27 | CCOCC1CN(C(=O)c2cccn2C)Cc2cnn(CC3CC3)c21.O=C(O)C(F)(F)F (centres undefined) | -14.68
28 | Cc1ccc(C(O)CNCc2c(C(C)C)nn(C)c2N(C)C)cc1 (centres undefined) | 2.504
29 | O=C(NS(=O)(=O)c1ccc(F)cc1)C1CCOc2ccccc21 (centres undefined) | -10.91
30 | COc1ccc(OCCN(C)Cc2nc3c(cnn3C)c(=O)[nH]2)cc1 | 98.39
31 | C[C@H](NC(=O)c1cnc(-c2ccccc2)nc1O)C(N)=O | -2.731
32 | Cn1cc(CN2CCC(F)(F)C3(CCN(c4cccnc4)C3)C2)cn1.O=C(O)C(F)(F)F.O=C(O)C(F)(F)F (centres undefined) | 116.7
33 | CCOc1ccc(C#N)cc1NCC(=O)OC | 115.5
34 | COCCCn1cnnc1CNC(=O)c1[nH]c2c(C)cc(C)cc2c1C | 0.2132
35 | Nc1nccc(NCc2cc3n(n2)CCCN(C(=O)C2CCC2)C3)n1 | -4.748
36 | O=C(N[C@@H]1CN(Cc2cccs2)[C@@H]2CCCO[C@@H]21)c1cscn1.O=C(O)C(F)(F)F | 6.119
37 | NC(=O)c1cc(C2CCCN(C(=O)CCc3ccsc3)C2)n[nH]1 (centres undefined) | -0.264
38 | CC(C)CCc1noc(CN2CCCN(C(=O)c3ccco3)CC2)n1 | -6.659
39 | CC(=O)Nc1cccc(C(=O)N2CCc3c(nc(N(C)C)[nH]c3=O)C2)c1 | -4.662
40 | Cc1ccc(CNC2CCN(CCc3ccncc3)CC2)s1 | -7.206
41 | COCCOc1ncccc1CNC(=O)N1CCCCCC1 | 13.83
42 | CSc1ccc(OCCN2CCNC(=O)CC2)cc1 | 106.2
43 | Cc1nccc(NCc2cc3n(n2)CCCN(C(=O)C2CCC2)C3)n1 | 100.1
44 | O=C(CCC1CCCC1)N1CCC(c2ncc3c(n2)CCNC3)CC1 | -4.401
45 | Cc1cc(C)c2cc(C(=O)N3CCN(Cc4ccco4)CC3)[nH]c2c1 | 21.49
46 | CCN1CCCC1Cn1ccc2ccc(C(=O)OC)cc2c1=O (centres undefined) | -21.42
47 | Cc1ccc(C(=O)N2CCCC(c3[nH]ncc3S(C)(=O)=O)C2)s1 (centres undefined) | 93.28
48 | Cc1ccc(C(=O)Nc2ccccc2F)n1C | 94.36
49 | COc1ccc([C@@H]2CN(Cc3cccnc3N)C[C@H]2NC(C)=O)cc1 | 100.4
50 | COc1ccc(C(=O)N2C[C@@H](O)[C@H](NCc3ncccc3C)C2)cc1 | 82.18
51 | Cc1cnc(NC2CCc3c(ccc(=O)n3CC3CC3)C2)nc1 (centres undefined) | -5.786
52 | CCOc1ccnc(N2CCN(C(=O)c3cn[nH]c3CC)CC2)n1 | -0.2597

Row | Compound | Percent Effect [%]
53 | Cc1cc2[nH]c(CN3CCOC(c4ccc(F)cc4)C3)cc(=O)n2n1 (centres undefined) | -0.7414
54 | Nc1nc(CN2CCCC(Cn3cncn3)C2)nc2ccccc12 (centres undefined) | -7.621
55 | O=C(c1cccnc1N1CCOC(c2ccc(F)cc2)C1)N1CCCC1 (centres undefined) | 5.755
56 | O=C(CN(Cc1cccs1)c1ccc(F)cc1)NC1CCOCC1 | -0.05044
57 | Cc1cc(CNC2(CO)CCOCC2)ccc1Br | -0.9175
58 | O=C(Cc1ccc(F)cc1)NCCNCC1CNc2ccnn2C1 (centres undefined) | -7.839
59 | CC(C)Cc1cn(C2CCN(C(C)CCn3cccn3)CC2)nn1 (centres undefined) | 2.161
60 | COc1ccc(-n2ccc(C(=O)NCCN3CCCCC3C)n2)cc1 (centres undefined) | -3.568
61 | Cc1ccc(N2CCCN(C(=O)C3CCCO3)CC2)nn1 (centres undefined) | 135.1
62 | Cc1nc(N2CCCC2)nc2c1CCN(C(=O)CC1CC1)CC2 | 43.96
63 | CNc1nc(C(=O)N2CCCn3nc(C(=O)N4CCCC4)cc3C2)cs1 | 132.4
64 | Cc1noc(C)c1C(=O)N(C)C(C)c1ccncc1 (centres undefined) | -19.42
65 | COc1cc(N2CCC3(CCCN(C(=O)c4cccnc4)C3)C2)ncn1.O=C(O)C(F)(F)F (centres undefined) | -28.04
66 | CCc1ncc2c(n1)CN(CCCOc1ccc(C#N)cc1)CC2 | -6.685
67 | Cc1cc(F)ccc1NS(=O)(=O)c1cc2c(c(C(=O)O)c1)OCCO2 | 118
68 | Cc1cccnc1CN1CCN(Cc2ccc(-c3cc[nH]n3)o2)CC1 | 0.5837
69 | O=C1[C@H]2CC[C@H](CN(c3ncnc4ccsc34)C2)N1CC1CC1 | 70.25
70 | COC(=O)c1ccc(CNC(=O)Cc2csc(C(C)=O)c2)cc1 | 12.04
71 | CNC(=O)CCS(=O)(=O)Cc1nnnn1-c1ccccc1 | 7.116
72 | O=C1OCCN1CCS(=O)(=O)c1cccc(Br)c1 | -18.91
73 | O=C(CC1CC1)N1Cc2nccn2CC(COc2cccnc2)C1 (centres undefined) | 106
74 | Cc1ccccc1Oc1ncccc1CNC1CCC1 | -4.424
75 | COc1ccc(C(=O)N2C[C@@H](NC(=O)N(C)C)[C@H](C(C)C)C2)c(OC)n1 | 83.06
76 | Fc1ccccc1CC1CCN(Cc2ccccn2)CC1 | -1.082
77 | COc1cccc(-c2cccc(-c3ccn(CC4COCCO4)n3)c2)n1 (centres undefined) | -14.19
78 | CCCc1n[nH]c(C2CN(Cc3nnc(C4CC4)n3C)CCO2)n1 (centres undefined) | -1.998

Row | Compound | Percent Effect [%]
79 | COC(=O)c1ccc2ccn(CC3COCCO3)c(=O)c2c1 (centres undefined) | -29.12
80 | CCCc1ncc(CN(CCOC)Cc2cccs2)cn1 | -13.63
81 | CCN(Cc1ccc(Cl)s1)S(=O)(=O)CCOC | -12.02
82 | O=C(Nc1ccc(F)cc1-c1nc(C2CC2)no1)N1CC[C@@H](O)C1 | 96.09
83 | CCOC(C)c1noc(CN2CCN(Cc3cccnc3)CC2)n1 (centres undefined) | -3.385
84 | CCc1ccc(CN(C)c2cc(COC)nc3ccnn23)cc1 | -31
85 | COc1cc(CNc2nc3c(c(=O)[nH]2)CCNC3)cc(OC)c1OC | -8.828
86 | CC1N(CC2CC2)C(=O)COC12CCN(C(=O)c1cccs1)CC2 (centres undefined) | 8.45
87 | Cc1nc(CNC(=O)NCc2ccc(OCC3CC3)nc2)cs1 | -6.746
88 | CN(Cc1cccnc1)CC1CN(C(N)=O)Cc2nccn2C1 (centres undefined) | -13.65
89 | CNC(=O)C1CCCN(c2nc(-c3ccco3)nc3c2CCNCC3)C1 (centres undefined) | -9.477
90 | CC(C)(C)c1ncc(CNc2ccccc2Cn2cncn2)s1 | 1.316
91 | Cc1nc(CCCNC(=O)c2cc(F)ccc2O)n[nH]1 | 85.21
92 | Cc1cnn(CC2CCCCN2C(=O)c2ccc3nnc(C)n3c2)c1 (centres undefined) | -9.496
93 | CC(C)(C)c1ncc2c(n1)CN(C(=O)c1ccc3[nH]cnc3c1)C2 | -16.99
94 | CCc1nc(NC(=O)NCCc2scnc2C)nn1C | 3.208
95 | c1ccc(C2CCN(c3cncc(-n4cccn4)n3)CC2)cc1 | -3.284
96 | COc1cccc(C)c1C(=O)N1C[C@@H](CN(C)C)[C@@H](CO)C1 | -2.46
97 | Cc1cnn(CC2CN(CC(=O)N(C)c3nccs3)CCO2)c1 (centres undefined) | 4.22
98 | O=C1CC2(CCN(C(=O)c3csc(-c4ccccc4)n3)C2)C(=O)N1 (centres undefined) | 6.339
99 | CN1CCC(CN2CCC3(CCCN(Cc4ccoc4)C3)C2=O)CC1.O=C(O)C(F)(F)F.O=C(O)C(F)(F)F (centres undefined) | 107.1
100 | CC(C)Cn1[nH]cc/c1=N\C(=O)CN1CCOC(Cn2cccn2)C1 (centres undefined) | 19.87
101 | COc1ncccc1CNC(=O)N(Cc1ccccc1F)C1CC1 | -13.4
102 | CCC(=O)N1CCCC1c1nc(N(C)C)ncc1-c1ccc(Cl)cc1 (centres undefined) | 84.51
103 | CC(=O)N1CCC(n2ccc(-c3cnc(N4CCOCC4)nc3)n2)CC1 | 94.2
104 | Cn1ncc2c(N3CCS(=O)(=O)CC3)nc(C3CCCC3)nc21 | -3.304
